High-throughput results (PubChem)
Glioma ERSR ind = inducers of ER stress response in human glioma cells. hit rate 0.02% among 420,000. U87-MG GRP78 promoter luciferase reporter, 16 h. Potency, µM, hits mostly activators; note: series mostly up to about 76 µM; nearly all actives have a fitted effect of over 35% in size
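Stably transfected U87-MG human glioma cells carrying a GRP78-based luminescent sensor were seeded at 1000 cells/well, pin-dosed with compounds and incubated 16 h. Luciferase reagent was then added, and end-point luminescence was read after 10 min at room temperature.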
IDH1 R132H inh = blocks human mutant IDH1 R132H enzyme; hit rate 0.093% among 390,000; AID 602179; Potency, µM (doses to about 76.6 µM), actives largely listed as inhibitors; O75874; IDH1-R132H enzyme, NADPH consumption, diaphorase/resazurin fluorescence; note: nearly all actives have a fitted effect of over 65% in size
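IDH1-R132H (0.5 ug/mL dispensed) in pH 7.5 Tris buffer was preincubated 30 min with compound, then given a substrate mix of 0.016 mM NADPH and 2 mM alpha-KG for 80 min at room temperature; remaining NADPH was read by diaphorase/resazurin fluorescence.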
Apoferritin bind = binds horse apoferritin like a general anesthetic; AID 485281; Potency, µM (series often up to 77.5 µM), most hits filed as inhibitors; apoferritin/1-aminoanthracene competitive binding, fluorescence; P02791; hit rate 0.074% among 350,000; note: nearly all actives have a fitted effect of over 20% in size
Target sequence (P02791 2-175 limits assumed): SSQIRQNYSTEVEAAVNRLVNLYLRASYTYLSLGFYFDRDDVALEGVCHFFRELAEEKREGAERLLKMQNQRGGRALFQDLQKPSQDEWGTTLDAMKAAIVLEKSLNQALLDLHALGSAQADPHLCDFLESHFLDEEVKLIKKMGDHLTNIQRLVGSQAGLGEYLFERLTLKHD
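10 uM apoferritin + 50% sat. 1-AMA, PBS; cpd 10 min RT; Ex380/Em535 endpoint; normalized to free probe vs complex; 4-param Hill fit; propofol titration as pos. ctrl.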
rTrxR1 inhibitor = rat TrxR1 inhibition. Potency, µM (doses to about 114 µM), most hits filed as inhibitors. hit rate 1% among 390,000. recombinant rTrxR1, NADPH fluorescence consumption, selenite substrate; note: nearly all actives have a fitted effect of over 65% in size
Target sequence (O89049 whole entry, looked up): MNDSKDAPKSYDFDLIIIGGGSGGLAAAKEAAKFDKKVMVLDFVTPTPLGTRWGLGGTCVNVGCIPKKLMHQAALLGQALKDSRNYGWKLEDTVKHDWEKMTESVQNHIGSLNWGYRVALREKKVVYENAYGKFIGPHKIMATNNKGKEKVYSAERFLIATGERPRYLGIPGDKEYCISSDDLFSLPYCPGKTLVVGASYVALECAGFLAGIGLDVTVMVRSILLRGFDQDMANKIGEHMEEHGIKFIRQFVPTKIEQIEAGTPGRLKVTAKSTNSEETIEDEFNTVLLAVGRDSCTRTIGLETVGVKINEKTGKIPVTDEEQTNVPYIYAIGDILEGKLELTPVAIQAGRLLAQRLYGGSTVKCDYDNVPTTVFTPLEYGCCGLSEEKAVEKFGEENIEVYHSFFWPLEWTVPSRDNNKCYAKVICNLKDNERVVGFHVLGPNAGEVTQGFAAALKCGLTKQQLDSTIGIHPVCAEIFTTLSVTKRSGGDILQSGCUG
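Rat TrxR1 (90 nM in the dispensed reagent) was pre-reduced with 400 uM NADPH for 5 min at room temperature, then incubated with compound for 15 min. After 400 uM selenite was added, NADPH fluorescence (Ex 340/Em 450 nm) was followed for 8 min.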
TrxR1 substrate = is turned over as a substrate by rat TrxR1; O89049; Potency, µM (titrated, usually from 114 µM); hit rate 0.01% among 390,000; purified TrxR1 substrate turnover, NADPH consumption readout; AID 588456; note: nearly all actives have a fitted effect of over 50% in size
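Rat TrxR1, dispensed at 90 nM, was prereduced with 400 uM NADPH (final) for 5 min at ~22 deg C, then incubated with compound 15 min before 400 uM selenite. A first-read NADPH fluorescence drop versus no-compound background flagged substrates.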
ALOX12 inh = blocks human arachidonate 12S-lipoxygenase; P18054; purified 12hLO, xylenol orange hydroperoxide absorbance; Potency, µM (doses to about 108 µM), hits mostly inhibitors; hit rate 1.1% among 580,000
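Hydroperoxide product was detected by ferrous iron/xylenol orange as the 573 to 405 nm absorbance ratio. Arachidonic acid at 40 uM (final) was turned over for 30 min at room temperature by 150 nM human 12hLO, pH 7.0 Hepes buffer, after 15 min compound preincubation.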
Numbers stand for hits; . = inactive; ? = inconclusive; / = not tested or not shown; ! = a repeat was not active; [ ] = dose if it differs, or a comment. Hits are enriched below; roughly 1.7% of the tested compounds scored in any of these assays. Calls come from the whole dose curve; as a rule, active = well fitted curve in the direction sought with a large enough effect; inconclusive = small, poorly fitted or top-dose-only effect, or another doubt; inactive = no such curve, though single readings can be large; an effect the other way counts as inactive or inconclusive.

SMILES	Glioma ERSR ind	IDH1 R132H inh	Apoferritin bind	rTrxR1 inhibitor	TrxR1 substrate	ALOX12 inh
Clc1ccccc1N/N=C/c1ccc2c(c1)OCO2	.	.	.	.	.	35µM
CS(=O)(=O)Cc1cccc(C(=O)N2CCN(CCc3ccccc3)CC2)c1	/	/	/	/	/	.
O=C(O)C1Nc2c(cccc2C(F)(F)F)C2C=CCC12 (centres undefined)	/	/	.	/	/	/
CC(/C=N/n1c(-c2cccnc2)n[nH]c1=S)=C\c1ccccc1	.	.	.	.	.	.
O[C@@H]1CO[C@H]2[C@@H]1OC[C@@H]2n1nnnc1SC1CCCC1	/	/	/	/	/	63µM
CC(=O)N1CCc2cc(S(=O)(=O)CCC(=O)NCc3ccc(C)o3)ccc21	.	.	.	50µM	.	.
Cc1noc(C)c1-c1nccc(NC2CC2)n1	.	/	/	/	/	7.1µM
Cc1ccc2c(c1C)NC(C)CC2C (centres undefined)	.	.	.	.	.	4.47µM!
Cc1ccc(/C(=N/Nc2nc3ccccc3s2)C2=C(O)c3ccccc3C2=O)cc1	.	.	.	.	.	3.5µM
CN1C[C@H]2CN(c3cncc(C(N)=O)n3)C[C@@]2(C(=O)O)C1	/	/	/	/	/	.
Cc1nc(-c2ccc(C)c(S(=O)(=O)N3CCCCCC3)c2)cs1	/	/	/	/	/	.
Cc1ccc(/C=N/Nc2ccc(S(=O)(=O)Nc3ccccc3C(=O)O)cc2[N+](=O)[O-])o1	/	/	/	/	/	14.1µM
CC(=O)C1=C(O)C(=O)N(c2cccc(Br)c2)C1c1ccccc1Cl (centres undefined)	.	.	.	.	.	17.8µM
Cc1csc(/C(C#N)=C\C2=Cc3cc(Cl)ccc3OC2)n1	/	/	/	/	/	50µM
CN1C(=O)c2ccccc2Sc2ccc(NC(=O)N3CCN(c4ccccc4F)CC3)cc21	.	.	.	?	.	.
CC(C)(C)C1CCC2(CC1)NC(=O)N(CC(=O)NCc1ccco1)C2=O (centres undefined)	/	/	/	/	/	.
O=C1NN(c2ccc(Br)cc2)C(=O)/C1=C\c1ccc(O)cc1O	.	.	.	?	.	40µM
CCOC(=O)c1nnn(-c2nonc2-n2cccc2)c1CCl	?	.	.	13µM	.	?
O=C(NC1CCN(c2ccc(F)cc2)C1=O)c1cccc(Br)c1 (centres undefined)	/	/	/	/	/	.
COc1cc(-c2noc(C)c2C#Cc2ccc(N)cc2)cc(OC)c1OC	.	?	.	.	.	.
COc1cc(C2C(C(=O)c3cc4ccccc4o3)=C(O)C(=O)N2c2cc(C)on2)cc(OC)c1OC (centres undefined)	.	.	.	?	.	10µM
Cc1cc(C(=S)N2CCOCC2)c(C)n1-c1ccc(Cl)cc1	.	.	.	.	.	20µM
Nc1ccc(-c2nc3c(Cl)c(N)ccc3[nH]2)cc1	.	.	.	79µM	.	.
CCC(=O)N1CCC(Cc2ccc(C(N)=O)cc2)CC1	/	/	/	/	/	.
COc1cc(NC(=S)Nc2ccc(S(=O)(=O)N3CCOCC3)cc2)cc(OC)c1OC	.	.	.	14µM	.	.
SMILES	Glioma ERSR ind	IDH1 R132H inh	Apoferritin bind	rTrxR1 inhibitor	TrxR1 substrate	ALOX12 inh
c1ccc(-c2cc(-c3ccc(N4CCOCC4)cc3)nc3ccccc23)cc1	.	.	.	.	.	.
CCOc1cc(/C=N/Nc2ccc(S(=O)(=O)Nc3ccccc3C(=O)O)cc2[N+](=O)[O-])cc(Cl)c1O	.	.	/	/	/	35.5µM
O=C(C1CC1)N1CC2(CCCN2CC2CC2)Cc2ccccc21 (centres undefined)	/	/	/	/	/	.[6.33 µM]
CSc1ccc(C2C(C(=O)c3ccco3)=C(O)C(=O)N2c2nnc(SC)s2)cc1 (centres undefined)	.	.	.	?	.	39.8µM
CC(NC(=O)CSc1nnc(-c2ccncc2)n1-c1ccc(F)cc1)c1ccc2c(c1)OCCO2 (centres undefined)	/	/	/	/	/	.
Cc1nnc(N2C(=O)C(O)=C(C(=O)c3ccco3)C2c2ccc(C(C)C)cc2)s1 (centres undefined)	.	.	.	.	.	44.7µM
CC(=O)Nc1nc(C)c(-c2ccc(Cl)c(S(=O)(=O)NCCO)c2)s1	/	/	/	/	/	.
Cc1ccc(NNC(=S)Nc2ccc(C(C)C)cc2)c(C)c1	.	.	?	.	.	35µM
COC(=O)c1sc(S(=O)(=O)Nc2ccc(F)c(F)c2)c(C(=O)OC)c1C	/	/	/	/	/	.
COc1ccc(CN2CCN(S(=O)(=O)c3ccc(NC(C)=O)cc3)CC2)cc1OC	.	.	.	.	.	?
O=C(/C=C/c1ccco1)Oc1ccc(Sc2ccc(OC(=O)/C=C/c3ccco3)cc2)cc1	/	/	/	/	/	11µM
O=c1[nH]c2ccc(-c3csc(NC4CC4)n3)cc2[nH]1	/	/	/	/	/	18µM
O=C(CC1CCCC1)NCC(=O)N1CCCCCCNC(=O)CC1c1ccccc1 (centres undefined)	/	/	/	/	/	.
c1cncc(CN2CCCCC2c2nc(CCOCC3CCOCC3)no2)c1 (centres undefined)	/	/	/	/	/	.
Cc1ccc(C)n1C1C(=O)N(Cc2ccc(C(C)C)cc2)c2ccc(F)cc21 (centres undefined)	/	/	/	/	/	35µM
O=C(CN1CCC(Cc2ccccc2)CC1)N1CCc2ccccc2C1	.	.	.	.	.	1µM
COc1ccc2c(c1)CCc1c(C(=O)N(C)c3ccccc3)noc1-2	.	.	?	79µM	.	.
Cc1nnc(NC(=O)CC[C@H]2NC(=O)c3ccccc3NC2=O)s1	/	/	/	/	/	.
COc1cccc(C2C(=O)c3ccccc3C2=O)c1	.	.	.	.	.	?
COc1cccc(/C=C2/C(=O)NN(c3ccc(F)cc3)C2=O)c1	.	.	.	.	.	?
S=C1NCCc2ccccc2C1c1ccccc1 (centres undefined)	.	.	.	.	.	35.5µM
CCOC(=O)c1cccn1C1C(=O)N(Cc2ccc(Cl)nc2)c2ccc(F)cc21 (centres undefined)	/	/	/	/	/	.
CCOC(=O)c1[nH]c(C)c(CCC(=O)Nc2cc(C)c(Cl)cc2OC)c1C	/	/	/	/	/	.
Cc1ccc(S(=O)(=O)CCC(=O)Nc2cc(Cl)ccc2-n2cncn2)cc1	.	.	/	12.6µM	.	.
CN(C)CCC(=O)c1cccc(Br)c1	.	.	.	0.32µM	.	?
SMILES	Glioma ERSR ind	IDH1 R132H inh	Apoferritin bind	rTrxR1 inhibitor	TrxR1 substrate	ALOX12 inh
COc1ccc(O)c(/C=N/NC(=S)NCCc2ccccc2)c1	.	.	.	.	.	?
CCCOc1cccc(C(=O)NC(=S)Nc2cccc(C(F)(F)F)c2)c1	.	.	?	.	.	?
COCCn1c(SCC(=O)Nc2ccc(Cl)c(C(F)(F)F)c2)nc2ccsc2c1=O	/	/	/	/	/	.
CNCC(=O)N1CCC(n2nccc2NC(=O)Nc2ccccc2C)CC1	/	/	/	/	/	.
N#C/C(=C\C=C\c1ccco1)C(=O)NC1CCCCCC1	/	/	/	/	/	13µM
Cc1ccc(-c2c3c([nH]c(=S)c2C#N)CCCC3)o1	.	.	.	45µM	.	?
CCCCn1c(=O)[nH]c(=O)c2c1nc(Cn1ncc(Cl)c(Cl)c1=O)n2CCC	.	.	.	50.1µM	.	.
CCOc1ccc(/C=C/C(=O)c2cc(Br)ccc(=O)c2O)cc1	.	.	.	35µM	.	28µM
O=C(CN1CCOCC1)N1c2ccccc2Sc2ccccc21	.	.	.	.	.	.
Cc1ccc(C(CC#N)C2CCOC(C)(C)C2)cc1 (centres undefined)	/	/	/	/	/	.
Cc1ccc(-c2cc(C(=O)N3CCOCC3)n[nH]2)s1	/	/	/	/	/	.
CC(C)(C)c1ccc(NC(=O)COc2ccc(-n3ccnc3)cc2)cc1	.	.	28µM	.	.	.
CC1CCN(C(=O)Nc2ccc3nc(-c4ccco4)c(-c4ccco4)nc3c2)CC1	.	/	/	4µM	.	/
